PubChem BioAssay (NCATS)
Records with an inconclusive call do not appear. The source made the active and inactive calls. Calls come from the whole dose curve; as a rule, active = well fitted curve in the direction sought with a large enough effect; inconclusive = small, poorly fitted or top-dose-only effect, or another doubt; inactive = no such curve, though single readings can be large; an effect the other way counts as inactive or inconclusive.

Experiments:
[1] = HEK293 24hr Apoptosis Induction qHTS against the NCATS CANVASS Library (AID 1347359); conditions: HEK293 caspase-3/7 activation, Caspase-Glo luminescence; series mostly up to 46.1 µM
Method in brief: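 Caspase-3/7 activation measured as luminescence from the DEVD-based Caspase-Glo reagent, 15 min at room temperature, following 24-hour compound treatment of HEK293 cells.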

[2] = HPAF-II 18hr Apoptosis Induction qHTS against the NCATS CANVASS Library (AID 1347360); conditions: HPAF-II caspase-3/7 luminescence; series mostly up to 46.1 µM
Method in brief: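 Luminescent DEVD-substrate signal, proportional to caspase activity, is measured in HPAF-II cells after 18-hour treatment across a concentration series; doxorubicin serves as control.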

[3] = HEK293 12hr Apoptosis Induction qHTS against the NCATS CANVASS Library (AID 1347361); conditions: HEK293 caspase-3/7 Caspase-Glo luminescence; series mostly up to 46.1 µM
Method in brief: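 Luminescent caspase-3/7 signal, proportional to enzyme activity, was recorded from HEK293 cultures in DMEM + 10% FBS treated for 12 hours with titrated natural products (11 points). Doxorubicin (0.1nM - 4uM) served as control.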

[4] = target: Luciferin 4-monooxygenase (Photinus pyralis) (UniProt P08659); test: Firefly luciferase counterscreen qHTS: Assay Interference Panel against the NCATS CANVASS Library (AID 1347363); conditions: purified firefly luciferase, luminescence inhibition, 5 min; series mostly up to 57.5 µM
Method in brief: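 Luminescence inhibition readout: compounds (11-point qHTS) sat 15 min at room temperature with substrate mix (0.013 mM luciferin and ATP), then firefly luciferase was added and signal read 5 min later.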

[5] = KB-8-5-11 Cancer Cell Toxicity qHTS against the NCATS CANVASS Library (AID 1347364); conditions: KB-8-5-11 MDR cells viability, CellTiter-Glo, 72 h; series mostly up to 46.1 µM; note: nearly all actives have a fitted effect of over 75% in size
Method in brief: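 Natural products were titrated in 11 points onto KB-8-5-11 cells, 500 per well, and cytotoxicity was scored from CellTiter-Glo luminescence after 72 hr culture.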

[6] = SDT Cancer Cell Toxicity qHTS against the NCATS CANVASS Library (AID 1347365); conditions: SDT dog glioma viability, ATP luminescence, 72 h; series mostly up to 46.1 µM;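 note: SDT canine glioma cells 500 per well in 1536 well plates; nearly all actives have a fitted effect of over 60% in size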
Method in brief: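 Dispense 500 SDT cells per well; pin-transfer compounds; incubate 72 hr at 37C, 5% CO2, 95% RH; add CellTiterGlo and read luminescence.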

[7] = KB-3-1 Cancer Cell Toxicity qHTS against the NCATS CANVASS Library (AID 1347366); conditions: KB-3-1 viability, CellTiter-Glo luminescence, 72 h; series mostly up to 46.1 µM; note: nearly all actives have a fitted effect of over 75% in size
Method in brief: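 Cytotoxicity toward KB-3-1 cells (500/well, DMEM + 10% FBS) was scored by CellTiter-Glo luminescence following 72 hr exposure at 37C, with bortezomib titrated as control.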

[8] = qHTS for ATAD5 Agonist screened against the NCATS CANVASS Library (AID 1347367); conditions: HEK293T ATAD5-luciferase reporter, luminescence, 16 h; series mostly up to 46.1 µM;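 note: luciferase reporter driven by ATAD5 which rises upon DNA damage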
Method in brief: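 Genotoxicity was scored as increased ATAD5-luciferase luminescence in HEK293T after 16hr of exposure, with cell viability measured by fluorescence beforehand in the same well.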

[9] = G06 Cancer Cell Toxicity qHTS against the NCATS CANVASS Library (AID 1347368); conditions: G06 dog glioma cells, viability ATP luminescence, 72 h; series mostly up to 46.1 µM; note: nearly all actives have a fitted effect of over 60% in size
Method in brief: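 Cytotoxicity toward canine glioma G06 cells is scored from cellular ATP via luminescence after 72 hr compound exposure at 500 cells/well.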

[10] = tested on: NAD(P)H diaphorase (Clostridium kluyveri); test: Diaphorse counterscreen qHTS: Assay Interference Panel against the NCATS CANVASS Library (AID 1347362); conditions: Diaphorase enzyme, resazurin to resorufin fluorescence; series mostly up to 57.5 µM
Method in brief: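 Counterscreen for coupling-enzyme interference: resorufin fluorescence from resazurin/NADH turnover, read after 5 min at room temperature. Compounds were tested over an 11-point series after 15 min dark preincubation with diaphorase in PBS-Tween.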

Measured: outcome

Sequence of Luciferin 4-monooxygenase (Photinus pyralis) (P08659 whole entry, looked up): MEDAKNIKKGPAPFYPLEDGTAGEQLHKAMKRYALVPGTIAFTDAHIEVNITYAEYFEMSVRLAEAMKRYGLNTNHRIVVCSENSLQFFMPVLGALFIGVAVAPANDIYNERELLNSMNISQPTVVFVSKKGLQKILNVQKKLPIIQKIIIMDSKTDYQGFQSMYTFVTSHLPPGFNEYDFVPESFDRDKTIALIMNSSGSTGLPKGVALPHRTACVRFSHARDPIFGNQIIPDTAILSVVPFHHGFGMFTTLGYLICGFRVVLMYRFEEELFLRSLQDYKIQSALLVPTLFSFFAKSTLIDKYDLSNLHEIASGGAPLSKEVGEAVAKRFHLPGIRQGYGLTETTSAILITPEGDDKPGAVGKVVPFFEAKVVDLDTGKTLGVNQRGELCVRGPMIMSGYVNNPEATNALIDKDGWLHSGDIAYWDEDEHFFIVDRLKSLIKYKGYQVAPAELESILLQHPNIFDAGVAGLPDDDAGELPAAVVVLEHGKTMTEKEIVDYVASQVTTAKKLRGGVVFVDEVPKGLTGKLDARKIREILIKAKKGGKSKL

NCCc1c[nH]c2ccc(O)cc12
not listed: [10]
inactive: all other assays above

NCCc1c[nH]c2ccccc12
not listed: [6]
inactive: all other assays above
